Data as given in PubChem BioAssay (Tox21).
Records with an inconclusive call do not appear. Unmarked numbers belong to inactive results. Activity calls are given as the source filed them. The call rests on the fitted dose curve; in most records, active means well fitted cell-killing curve with a large enough effect in the repeat runs; inconclusive means weak or mixed curves, or effect the other way; inactive means flat fitted curve, though single readings scatter.

test: cAMP Responsive Elements (CRE) small molecule antagonists, cell-based qHTS assay: qHTS cell viability counter screen (AID 2060913); details: CRE-bla HEK293T viability, CellTiter-Glo luminescence, 5 h; series mostly up to 92.4 µM; viability change, negative = cytotoxic: at the top concentration; further: nearly all actives have a fitted effect of over 40% in size
In short: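 Steps: cells plated and held 18 hrs at 37 C/5% CO2; compounds and NKH477 (0.25 uM final) added; 3 hrs incubation; reporter substrate read; CellTiter-Glo added to measure cytotoxicity by luminescence.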
On the % scale 0 is the no-effect control and ±100 the full control effect.

Compound | Potency | viability change, negative = cytotoxic
CC(=O)Nc1cccc(O)c1 | inactive | 
OC(CCN1CCCCC1)(c1ccccc1)C1CCCCC1 (stereo not given) |  | -15.1% [at 42.5 µM]
CC[N+](CC)(CC(=O)Nc1c(C)cccc1C)Cc1ccccc1 | inactive | 
Nc1nc2ccccc2[nH]1 | inactive | 
C=C[C@H]1CN2CC[C@H]1C[C@H]2[C@H](O)c1ccnc2ccc(OC)cc12 | inactive | 
NCCC(O)(P(=O)(O)O)P(=O)(O)O |  | 1.81% [at 42.5 µM]
O=C1CCCCCCCCCCC1 | inactive | 
CC1(C)S[C@@H]2[C@H](NC(=O)COc3ccccc3)C(=O)N2[C@H]1C(=O)O | inactive | 
CCCCOC(=O)CC#N |  | -6.72%
NC(=O)c1ncn([C@@H]2O[C@H](CO)[C@@H](O)[C@H]2O)c1O |  | -0.689% [at 42.5 µM]
Cc1cc(OI)c(C(C)C)cc1-c1cc(C(C)C)c(OI)cc1C |  | -1.33% [at 42.5 µM]
CC(CC=O)CCCC(C)(C)O (stereo not given) |  | -2.8%
COC(C)(C)CCO |  | 7.54%
CC(C)Nc1ccc(NC(C)C)c2c1C(=O)c1ccccc1C2=O |  | -0.25% [at 42.5 µM]
CC(C)c1ccc(C#N)cc1 |  | 4.82%
CC(C)=CCC[C@](C)(O)[C@@H]1CC=C(C)CC1 |  | -8.62%
CC(C)C1CCC(O)CC1 (stereo not given) |  | -3.47%
Cn1c(=O)c2[nH]cnc2n(C)c1=O | inactive | 
NCC1(Cc2noc(=O)[nH]2)CCCCC1 |  | 11.9%
Cc1ccccn1 |  | 1.97%

Compound | Potency | viability change, negative = cytotoxic
c1cc2ccc3ccc4ccc5cccc6c(c1)c2c3c4c56 |  | 18.5% [at 3.27 µM]
O=C(Nc1ccc2c(O)c(N=Nc3ccc(N=Nc4ccc(S(=O)(=O)O)cc4)cc3)c(S(=O)(=O)O)cc2c1)c1ccccc1 |  | -2.34%
NCCN1CCNC1=O |  | -0.386%
CC(=O)OC(C)(C)C1CC=C(C)CC1 (stereo not given) | inactive | 
CC(C)C1=CC2=CC[C@@H]3[C@](C)(CCC[C@@]3(C)C(=O)O)[C@H]2CC1 |  | -0.265%
CC(C)(C)OC=O |  | -6.28%
CCC(=O)c1c(O)cc(O)cc1O |  | -2.85% [at 42.5 µM]
CCN(CC)CC(=O)OCC(=O)[C@@]1(O)CC[C@H]2[C@@H]3CCC4=CC(=O)CC[C@]4(C)[C@H]3[C@@H](O)C[C@@]21C |  | -2.19% [at 42.5 µM]
C[C@@H](O)[C@H]1C(=O)N2C(C(=O)O)=C(SCCN=CN)C[C@H]12 |  | 4.65% [at 42.5 µM]
NCCCN1CCN(CCCN)CC1 |  | 0.396%
NC(=O)c1ncn([C@@H]2O[C@H](CO)[C@@H](O)[C@H]2O)c1N |  | 5.71% [at 42.5 µM]
CC1=C(CC(=O)O)c2cc(F)ccc2/C1=C\c1ccc(S(C)(=O)=O)cc1 |  | 12.8% [at 42.5 µM]
CCCCCCCCCCCCCCO | inactive | 
CCN(Cc1ccccc1)c1ccccc1 |  | -15.9%
COC(=O)OC | inactive | 
O=C(Cl)c1c(Cl)cccc1Cl |  | -2.44%
C=CC(C)(C)CC(=O)OC |  | 0.0318%
CCc1cc2cc(OC)c(OC)cc2c(Cc2ccccc2)n1 |  | 1.81% [at 42.5 µM]
CCOC(=O)[C@@](C)(N)Cc1ccc(O)c(O)c1 |  | 0.413% [at 42.5 µM]
C=CC(C)(CCC=C(C)C)OC(=O)CC (stereo not given) |  | 13.3%
